Measurements taken from PubChem BioAssay (Tox21).
Records with an inconclusive call do not appear. Where a call stands in place of a potency, no number is given. Values without a mark were called inactive. Calls of active or inactive are those of the source. Calls come from the whole dose curve; as a rule, active = well fitted inhibition curve with a large enough effect in the repeat runs; inconclusive = weak or mixed curves; inactive = no such curve, though single readings can be large or run the other way.

What follows are compounds tested against Cytochrome P450 2D6 (Homo sapiens) (UniProt P10635) (assay: Cytochrome P450 Family 2 Subfamily D Member 6 (CYP2D6) small molecule antagonists: luciferase reporter qHTS assay (AID 1671196; note: nearly all actives have a fitted effect of over 50% in size)). Conditions: P450-Glo CYP2D6 enzyme assay, luciferin luminescence, 1 h; series mostly up to 115 µM.
Sequence of Cytochrome P450 2D6 (Homo sapiens) (P10635 whole entry, looked up): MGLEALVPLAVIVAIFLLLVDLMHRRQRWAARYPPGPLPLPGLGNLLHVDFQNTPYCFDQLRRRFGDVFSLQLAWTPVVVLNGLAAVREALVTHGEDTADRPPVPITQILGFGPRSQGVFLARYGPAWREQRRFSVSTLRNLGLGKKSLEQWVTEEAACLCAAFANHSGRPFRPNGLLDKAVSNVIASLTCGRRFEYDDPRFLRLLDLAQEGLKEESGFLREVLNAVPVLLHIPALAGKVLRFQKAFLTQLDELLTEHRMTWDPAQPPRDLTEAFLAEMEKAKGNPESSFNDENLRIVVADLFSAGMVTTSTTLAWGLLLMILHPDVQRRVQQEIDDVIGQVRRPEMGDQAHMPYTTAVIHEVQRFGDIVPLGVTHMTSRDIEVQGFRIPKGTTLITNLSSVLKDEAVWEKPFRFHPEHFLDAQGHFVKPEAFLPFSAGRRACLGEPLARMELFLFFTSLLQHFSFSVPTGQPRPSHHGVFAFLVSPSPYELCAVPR
Source text: U.S. Tox21 Program National Center for Advancing Translational Sciences [NCATS] U.S. Environmental Protection Agency [EPA] National Institutes of Environmental Health Sciences [NIEHS] National Toxicology Program [NTP] U.S. Food and Drug Administration [FDA] Tox21 Assay Overview: Cytochrome P450 (CYP) enzymes are membrane-bound hemeproteins that play a key role in metabolism of drugs and xenobiotics. Evaluation of the effect of chemicals on CYP isozymes is useful to minimize the adverse drug reactions and toxicities in drug development process. Tox21 chemicals were tested for their effect on CYP enzyme activities by using P450-Glo (TM) screening systems (Promega Corporation, Madison, WI). These systems provide a luminescent method containing proluciferin substrates and are converted to luciferin products by CYP isozymes. The luciferin products formed are detected with a luciferin detection reagent, and the amount of light produced is proportional to CYP activity. P450-Glo (TM) CYP2D6 screening system (Catalog. No. V9890) was used to detect the compounds that interfere in CYP2D6 activity.
Tox21 Assay Protocol Summary: Two ul of enzyme-substrate mix was dispensed into medium binding white/solid 1536-well plates (Greiner Bio-One North America Inc., Monroe, NC) using a BioRaptr Flying Reagent Dispenser (FRD, Beckman Coulter, Brea, CA). […] The assay plates were incubated at room temperature for 10 min. Then 2 ul of NADPH regeneration solution was added to each well of the assay plates using an FRD and incubated at room temperature for 1 h. The reaction was stopped by adding 4 ul of detection reagent using an FRD and after 20 min incubation at room temperature the luminescence signal was measured using a ViewLux plate reader (Perkin Elmer, Shelton, CT). Data were expressed as relative luminescence units.
Potency is the fitted concentration of half-maximal effect.

Compound | Potency | activity change, negative = inhibition
COc1ccccc1N1CCN(CC(O)COc2cccc3ccccc23)CC1 (stereo not given) | 1.55 µM (active) | 
CCC(OCCCOC)OC(C)=O (stereo not given) | inactive | 
O[C@@H]1CO[C@H]2[C@@H]1OC[C@@H]2O | inactive | 
CCOC(=O)c1ccc(C#Cc2ccc3c(c2)C(C)(C)CCS3)nc1 | inactive | 
CCCCCCC(C)(C)C(=O)O | inactive | 
CCn1cc(C(=O)O)c(=O)c2cc(F)c(N3CCNCC3)cc21 | inactive | 
O=C1NC(=O)c2cc([N+](=O)[O-])ccc21 | 63.8 µM (active) | 
CC(C)=CCC1C(=O)N(c2ccccc2)N(c2ccccc2)C1=O | inactive | 
COc1cc(C(=O)NCCCCCC(=O)O)cc(OC)c1OC | inactive | 
Cc1ccccc1S | 28.5 µM (active) | 
c1ccc2sc(SN(C3CCCCC3)C3CCCCC3)nc2c1 | 1.25 µM (active) | 
CCCCCCCCOc1ccc(C(=O)O)cc1 | inactive | 
Nc1ncnc2c1ncn2[C@H]1CC[C@@H](CO)O1 | inactive | 
C=C(C)C(=O)OCCOCCOC(=O)C(=C)C | inactive | 
COC(=O)CS | inactive | 
O=C(O)c1ccc(OCCCOc2ccc(C(=O)O)cc2)cc1 | 8.71 µM (active) | 
C[C@@H](O[C@H]1OCCN(Cc2n[nH]c(=O)[nH]2)[C@H]1c1ccc(F)cc1)c1cc(C(F)(F)F)cc(C(F)(F)F)c1 | 19.5 µM (active) | 
CCOC(=O)c1ccc(OCCN2C[C@H](O)[C@@H](O)[C@H](O)[C@H]2CO)cc1 | inactive | 
O=c1[nH]c2ccc(Cl)cc2o1 | inactive | 
CC1=C(CC=O)C(C)(C)CCC1 | inactive | 

Compound | Potency | activity change, negative = inhibition
CN(C(=O)CN(CCO)CC(=O)N(C)C(C)(C)Cc1ccccc1)C(C)(C)Cc1ccccc1 | 4.36 µM (active) | 
CCCCN(CCCC)C(C(N)=O)c1ccc(OC)cc1 (stereo not given) | 0.977 µM (active) | 
O=C(/C=C/c1ccc(O)c(O)c1)O[C@@H]1C[C@@](OC(=O)/C=C/c2ccc(O)c(O)c2)(C(=O)O)C[C@@H](O)[C@@H]1O | inactive | 
C[C@@H](O)[C@H]1C(=O)N2C(C(=O)O)=C([C@H]3CCCO3)S[C@H]12 | inactive | 
FC(F)(F)c1ccccc1Cl | 46 µM (active) | 
O=C1c2ccccc2C(=O)N1CCc1noc(-c2ccc(CN3CCCCCC3)s2)n1 | 8.19 µM (active) | 
Cc1ccc(CO)cc1 | inactive | 
Cc1cc(=O)c2c(O)c3c(O)cc(=O)c4c3c3c(cc(O)c1c23)C(C)(C)C=4O |  | -16.7% [at 23.6 µM]
C=C(C)[C@@H]1CCC2=CCC[C@@H](C)[C@]2(C)C1 | inactive | 
CN1C(C(=O)Nc2ccccn2)=C(O)c2sccc2S1(=O)=O | inactive | 
O=C1Cc2cc(Cl)ccc2N1 | inactive | 
CS(=O)(=O)c1ccc(-c2cn3ccccc3n2)cc1 | 27.5 µM (active) | 
c1cc(N(CC2CO2)CC2CO2)ccc1Cc1ccc(N(CC2CO2)CC2CO2)cc1 (stereo not given) | inactive | 
NNC(=O)CP(=O)(c1ccccc1)c1ccccc1 | inactive | 
CCOC(=O)[C@H](CCc1ccccc1)N[C@@H](C)C(=O)N(CC(=O)O)C1Cc2ccccc2C1 | inactive | 
COC(=O)c1nc(Cl)c(Cl)nc1N | inactive | 
C=CCc1ccccc1OCC(O)CNC(C)C (stereo not given) | 5.49 µM (active) | 
Cc1ccc(Cl)c(Nc2ccccc2C(=O)O)c1Cl | inactive | 
C/C=C/C=C/C=O | inactive | 
O=C(CCCN1CC=C(n2c(=O)[nH]c3ccccc32)CC1)c1ccc(F)cc1 | 2.45 µM (active) | 
